# Reference: the OligoGym collection
# Molecular target: RABGEF1
# Test: pooled miR-30 sensor sort-seq; sequence = guide strand
# Conditions: shRNA
row,Sequence,sensor-assay potency score (higher = more potent)
1,TTCACTGTGGTAACCTTGCGGG,-0.0581
2,TTCATTAACAGGGACACACAGC,-0.293
3,TTATACATTTGCTTGACGCCTA,0.54
4,TTTCAGAGTCAATAGCTGCTAA,-0.257
5,TTGAATGGCAAGATCTTTCTTC,0.743
6,TTTCTTTTCTTCAAACTTGGAG,-0.131
7,TTCTTTTCTTCAAACTTGGAGA,-0.783

# Molecular target: RAD18
# Test: as above
# Conditions: shRNA
row,Sequence,sensor-assay potency score (higher = more potent)
1,TTCTGTGTCTTGAAGATCGTTT,0.506
2,TTTCATTGAGTTTACTAGCTTC,0.211
3,TTTGTGAACAGAACTTCTGAGG,-0.395
4,TAGAATTTAGCATCTTTCCTTG,-0.0135
5,TTTTCTAGCCTGATCCACCAGA,-0.673
6,TATAAATAGAAAATCTATCTGT,0.122
7,TTTTGTGAACAGAACTTCTGAG,0.451
8,TTTATCAACAACTCTGATGTAG,1.04
9,TACTTTGACAGCAAGATTCTTT,0.474
10,TTTTCTTTTATCAACAACTCTG,0.0462
11,TTTCCTTCTTCTCTTCGCGTGA,-0.0825

# Molecular target: RAD54L
# Test: as above
# Conditions: shRNA
row,Sequence,sensor-assay potency score (higher = more potent)
1,TTGACCATCTCGCCAGACCCGG,-1.03
2,TTCTTAATGGACATCGTGCCAT,-0.43
3,TTCATGCTGACTGCTGTCCAGA,-1.19
4,TTAACAAAATGTACCAAGCTGA,-0.415
5,TTCTTTTGACCATCTCGCCAGA,-0.96
6,TCTTGTATAACTCAGTCTGAAG,-1.48
7,TTCTTGATGATTTTCTCCCAGA,-0.985
8,TTGATTGGTTAGCTGACTCAAA,-0.506
9,TTACAAAGCTTCTTTAGCGAGG,-0.517
10,TAGATATAGCAAGTCTTCTTTT,-1.02
11,TTGTCTCAGAAACCTCTTGTAT,-1.26
12,TTGCACTCTGGACTCTGGCGTA,-0.761

# Molecular target: RAD9A
# Test: as above
# Conditions: shRNA
row,Sequence,sensor-assay potency score (higher = more potent)
1,TTCCTTAGGAAGGTGAGCCTGA,0.111
2,TTTACAGTGACAGCCAGCTGGG,-1.03
3,TCAAGTTTGCTGACTCTGCAAA,-0.678
4,TTTTTCCACCGTCTTCTCCAGC,-1.2
5,TCACATCTAAGACACTGCCTGG,-0.534
6,TGAATCAATAGCAGCGTCCAGT,-0.732
7,TACAGTGACAGCCAGCTGGGGC,-0.774
8,TTAATGAATCAATAGCAGCGTC,-0.585
9,TCATTGGCAAAGTCGTCCGGGT,-0.913
10,TGTGCTGTGAGCCTGGAGCTGA,-0.559
